Compound activity as filed in PubChem BioAssay.
hgDAF12 agonist = H. glycines DAF-12 receptor agonists, primary screen, cell-based, luminescence, HEK293, GAL4 fusion, UAS-luciferase | AID 687014, 2013 | activation, % at 6.8 µM | 1.8% of 370,000 active | HEK293 GAL4-hgDAF12 UAS-luciferase reporter, agonist luminescence; normalized to butyrate control | Nuclear hormone receptor DAF-12 (Heterodera glycines), GAL4 fusion;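 active means activation above a cutoff set at the mean of all screened compounds plus 3 SD, cut at about 10% in these data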;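 further: 0% = DMSO wells and 100% = sodium butyrate wells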
DAX1 inh-1 = DAX1 (NR0B1) inhibitors on StAR promoter, primary screen, cell-based, luminescence, SF-1 (NR5A1), full-length DAX-1 | HEK293T StAR-luciferase reporter, SF-1/DAX-1 repression relief | inhibition, % at 6.8 µM | 1.1% of 370,000 active;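 active means inhibition above the mean over all tested compounds plus 3 SD, cut at about 3.6% in these data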;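 further: 0% = DAX-1 cells with DMSO and 100% = cells lacking DAX-1 with DMSO; higher inhibition means more luminescence from relief of DAX-1 repression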
hcDAF-12 act = H. contortus DAF-12 nuclear receptor activators, primary screen, cell-based, luminescence, HEK293, lit1-tk-luc reporter; 1.4% of 370,000 active; activation, % at 6.8 µM; HEK293 hcDAF-12 lit1-tk-luc reporter; 0% DMSO, 100% Δ7-dafachronic acid;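 active means activation above the mean of all tested compounds plus 3 SD, cut at about 5.5% in these data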;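 further: 100% = response to 3 µM Δ7-dafachronic acid high control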
DAX1 inh-2 = DAX1 (NR0B1) inhibitors, primary screen, cell-based, HEK293, Gal4-DAX1, luciferase luminescence. Nuclear receptor subfamily 0 group B member 1 (Homo sapiens), P51843. HEK293 Gal4-DAX1 luciferase reporter. inhibition, % at 6.75 µM. 0.99% of 340,000 active. AID 504766, 2011;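 active means inhibition above the mean over all tested compounds plus 3 SD, cut at about 4.2% in these data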;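 further: 0% = DAX1-transfected cells with DMSO and 100% = empty-vector control cells with DMSO; inhibition shows as a rise in luminescence from relieved DAX1 repression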
Target sequence (P51843 207-470 limits assumed): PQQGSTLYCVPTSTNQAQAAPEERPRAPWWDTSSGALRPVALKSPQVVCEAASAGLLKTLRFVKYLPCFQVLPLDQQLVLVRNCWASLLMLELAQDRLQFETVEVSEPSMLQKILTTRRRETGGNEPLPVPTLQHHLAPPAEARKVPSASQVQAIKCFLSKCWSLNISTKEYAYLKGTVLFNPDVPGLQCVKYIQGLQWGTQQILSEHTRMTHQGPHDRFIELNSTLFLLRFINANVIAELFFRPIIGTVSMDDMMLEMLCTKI
ssDAF12 agonist = S. stercoralis DAF-12 nuclear receptor activators, primary screen, cell-based, luminescence, HEK293, GRIP1 co-expression, lit1-tk-luc; HEK293 ssDAF-12/GRIP1 lit1-tk-luc reporter; % of 3 µM dafachronic acid response; activation, % at 6.8 µM; 1% of 370,000 active;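 active means activation above the mean over all tested compounds plus 3 SD, cut at about 0.9% in these data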;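 further: 0% = DMSO-only wells and 100% = 3 µM delta7-dafachronic acid wells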
DAX1 inh confirm = DAX1 (NR0B1) inhibitors relieving SF-1 repression, confirmation, cell-based, luminescence, HEK293T, full-length DAX-1, SF-1 activated StAR promoter; shares compounds with DAX1 inh-1; HEK293T StAR-promoter luciferase reporter, SF-1/DAX-1 repression; inhibition, % at 6.8 µM; 87% of 2,400 active;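 active means inhibition above the average of every tested compound plus 3 SD, cut at about 3.8% in these data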;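 further: 0% = DAX-1 cells with DMSO and 100% = no DAX-1 control cells with DMSO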
SF1 mutant ctr = StAR reporter signal changes without DAX1, counter-screen for DAX1 inhibitor project, cell-based, luminescence, AF-2 mutant SF-1, transactivation | 78% of 2,400 active | HEK293 StAR-luciferase, SF-1 AF2 mutant | inhibition, % at 6.8 µM | AID 652136, 2013 | shares compounds with DAX1 inh-1;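 active means inhibition above the mean of all tested compounds plus 3 SD, cut at about 3% in these data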;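 further: 0% = DAX-1 transfected cells with DMSO and 100% = cells without DAX-1 with DMSO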
LXR ag = LXR agonists, Gal4 luciferase reporter, confirmation, counter-screen for hcDAF-12 agonist project, cell-based, luminescence, HEK293, H. contortus campaign. shares compounds with hcDAF-12 act. HEK293 Gal4-LXR tk-luc reporter, 24 h; normalized: DMSO 0%, positive control 100%. activation, % at 6.8 µM. 3,400 tested, under 10 active;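 active means mean percent activation of the reporter above a cutoff set as the average over tested compounds plus their standard deviation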
hcDAF12 ag = H. contortus DAF-12 receptor agonists, confirmation, cell-based, luminescence, HEK293, lit1-tk-luc, triplicate | AID 743032, 2013 | 61% of 3,400 active | shares compounds with hcDAF-12 act | activation, % at 6.8 µM | HEK293 hcDAF-12 lit1-tk-luc reporter; % of Δ7-dafachronic acid response;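 active means mean activation across triplicate tests above the threshold derived from the earlier primary screen, cut at about 5.5% in these data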;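 further: 0% = DMSO only wells and 100% = 3 µM Δ7-dafachronic acid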
hgDAF12 conf = H. glycines DAF-12 receptor agonists, confirmation, cell-based, luminescence, HEK293, GAL4-LBD fusion. shares compounds with hgDAF12 agonist. HEK293 GAL4-hgDAF12 luciferase reporter, agonist mode; percent of butyrate response. activation, % at 6.8 µM. 80% of 3,300 active. AID 743050, 2013;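 active means mean activation over triplicate wells above the hit cutoff derived from the earlier primary screen, cut at about 11% in these data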;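 further: 0% = DMSO low control and 100% = 2 mM sodium butyrate high control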
LXRb DAF12 ctr = LXR agonists, Gal4 luciferase reporter, confirmation, counter-screen for hgDAF-12 agonist project, cell-based, luminescence, HEK293, H. glycines campaign | shares compounds with hgDAF12 agonist | 24 h | activation, % at 6.8 µM | 3,300 tested, under 10 active | AID 743051, 2013;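 active means mean activation of the triplicate above a set limit carried over from the primary screen, none filed active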
* = called active by the depositor; nt = no result shown. A selection: hits, their analogues and other compounds. The true share with any hit is near 4.1%.

SMILES	hgDAF12 agonist	DAX1 inh-1	hcDAF-12 act	DAX1 inh-2	ssDAF12 agonist	DAX1 inh confirm	SF1 mutant ctr	hgDAF12 conf	LXRb DAF12 ctr	others
CCOC(=O)N1CCN(C(=O)C[C@H]2C[C@@]3(C(=O)OC)C(=C[C@H](C(C)C)O[C@@H]3C3CC3)N(CCC3=CCCCC3)C2=O)CC1	-3	0	-4	nt	-1	nt	nt	nt	nt
CCOC(=O)/C=C/C(=O)N1CCc2ccccc21	0	-1	3	-1	-1	nt	nt	nt	nt
CC(C)Cc1nnc(NC(=O)c2ccc3c(c2)OCCO3)s1	15*	8.1*	5.8*	0	0	15*	7.1*	13*	1
Cc1ccc2c(C(=O)CN3CCCCC3CCO)c(C)[nH]c2c1 (configuration not stated)	0	0	-1	1	0	nt	nt	nt	nt
COc1cc(OC)c2c(=O)cc(-c3ccccc3)oc2c1	16*	4.7*	3	4	-1	4.7*	1	9	0
O=C(Nc1cccnc1Cl)c1ccc2c(Cl)c3c(nc2c1)CCC3	17*	5.0*	6	2	0	16*	6.1*	20*	1
CC1(c2ccccc2)CC(c2ccccc2)=Nc2ccccc2N1 (configuration not stated)	nt	nt	nt	4	nt	nt	nt	nt	nt
O=C(CSc1nnc(-c2ccccc2F)o1)N1CCCC1	3	0	2	2	-1	nt	nt	nt	nt
O=C(Nc1ccc(N2CCCC2)cc1)c1cc(Cl)ccc1Cl	2	1	1	0	0	nt	nt	nt	nt
O=C(NCC(c1ccco1)N1CCCCC1)c1ccc(COc2ccc(Cl)cc2)cc1 (configuration not stated)	-2	-4	-3	-2	-2	nt	nt	nt	nt
O=C(CCCc1ccccn1)c1cccc2ccccc12	15*	5.6*	12*	2	1.1*	13*	5.7*	15*	1	LXR ag=1;hcDAF12 ag=9.6*
COC(=O)C1CN(C2CCCC2)CCS(=O)(=O)N1Cc1cn(Cc2ccc(C)cc2)nn1 (configuration not stated)	-2	1	-1	nt	-1	nt	nt	nt	nt
